What all share (assay): NCI-60 one-dose screen, 48 h (100 = growth as untreated, 0 = no growth, -100 = all killed)
One test has as its system HT29 colon. The settings on record: 10 µM unless noted.
In a further test the test system is SNB-19 CNS. The settings on record: 10 µM unless noted.
A further test concerns PC-3 prostate. The conditions noted are these: 10 µM unless noted.
A further test has as its system UACC-62 melanoma. The conditions noted are these: 10 µM unless noted.
Another test relates to LOX IMVI melanoma. The conditions noted are these: 10 µM unless noted.
The test system of another test is SK-MEL-28 melanoma. The settings on record: 10 µM.
The next test relates to SK-MEL-2 melanoma. The settings on record: 10 µM unless noted.
Another test deals with EKVX NSCLC. The settings on record: 10 µM unless noted.
A further test concerns SN12C renal. The settings on record: 10 µM unless noted.
The next test relates to UO-31 renal. The settings on record: 10 µM unless noted.
For a further test, the system named is TK-10 renal. The conditions noted are these: 10 µM unless noted.
The subject of the next test is ACHN renal. The conditions noted are these: 10 µM unless noted.
A further test relates to CAKI-1 renal. The conditions noted are these: 10 µM unless noted.
The test system of the next test is CCRF-CEM leukemia. The settings on record: 10 µM unless noted.
For the next test, the system named is MOLT-4 leukemia. The conditions noted are these: 10 µM unless noted.
The subject of a further test is SR leukemia. The settings on record: 10 µM unless noted.
The next test concerns SNB-75 CNS. The settings on record: 10 µM unless noted.
In another test the test system is U251 CNS. The settings on record: 10 µM unless noted.
For another test, the system named is A498 renal. The conditions noted are these: 10 µM unless noted.
For the next test, the system named is SK-MEL-5 melanoma. The conditions noted are these: 10 µM unless noted.

Experimental findings from PubChem BioAssay (NCI) are described below.

SMILES strings stand for the structures. Compounds without any hit were thinned out: in the full panel of roughly 83,000, 20% have a hit.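 Cell lines were cultured in 96-well plates, exposed to a single compound concentration, and assessed for percent growth 48 hours later.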 Unmarked numbers belong to inactive results. Active and inactive are the calls of the source. The calls were made as follows: active = growth percent below 10; inactive = the rest.

Regarding `COc1cc(/C=C2\Oc3cc(OCCCN4CCCC4)ccc3C2=O)cc(OC)c1`, the growth was -42.4% (active) with HT29 colon; 64.7% in the test on SNB-19 CNS; 39.3% in the test with PC-3 prostate; 71.1% with UACC-62 melanoma; -78% (active) with LOX IMVI melanoma; 73.5% in the test on SK-MEL-28 melanoma. Moreover, the growth in the test with SK-MEL-2 melanoma is 108%; in the test on EKVX NSCLC it was 77.1%; in the test on SN12C renal it was 78.8%; with UO-31 renal, 53.4%; in the test on TK-10 renal, 101%; with ACHN renal it was -45.4% (active). Further, the growth is 58.6% in the test with CAKI-1 renal, -24.4% (active) with CCRF-CEM leukemia, -22.9% (active) with MOLT-4 leukemia and -49.3% (active) with SR leukemia.
As for `O=c1oc2ccc(Br)cc2c(=O)n1-c1ccc(Cl)cc1F`, the growth in the test with HT29 colon is 20.2%; in the test on SNB-75 CNS, -26.9% (active); with U251 CNS it was 3.56% (active); in the test with PC-3 prostate, -7.82% (active); in the test with UACC-62 melanoma it was -28.5% (active); in the test with LOX IMVI melanoma, 8.91% (active). The growth in the test on SK-MEL-28 melanoma is -0.768% (active); in the test with SK-MEL-2 melanoma, -19.6% (active); in the test with SN12C renal, 1.42% (active); in the test with UO-31 renal it was 7.61% (active); with TK-10 renal it was 7.09% (active); with ACHN renal, 2.66% (active). Moreover, the growth is -18.1% (active) with CAKI-1 renal, -69.8% (active) with A498 renal, 6.89% (active) in the test with CCRF-CEM leukemia and -8.39% (active) in the test on MOLT-4 leukemia.
In the case of `COc1cc(C2C(C#N)=C(N)OC3=C2C(=O)c2ccccc2C3=O)cc(OC)c1OC` (centres undefined), the growth in the test on HT29 colon was 106%; in the test on SNB-75 CNS, 7.57% (active); in the test with U251 CNS it was 17.9%; with PC-3 prostate, 19%; in the test with UACC-62 melanoma it was 25.9%; with LOX IMVI melanoma it was 27.4%. Also, the growth is 58.1% with SK-MEL-28 melanoma; -2.31% (active) in the test on SK-MEL-2 melanoma; 52.4% in the test on EKVX NSCLC; 39.2% in the test with SN12C renal; 41.2% in the test with UO-31 renal; 63.9% with TK-10 renal. For the same compound, the growth was 37.3% with ACHN renal; 40.9% in the test on CAKI-1 renal; -0.0439% (active) in the test on A498 renal; 55.6% with CCRF-CEM leukemia; 87.1% in the test with MOLT-4 leukemia; 31.6% with SR leukemia.
In the case of `Cc1ccc(Cn2c(N3CCC(C(=O)NCc4cccs4)CC3)nc3ccccc32)cc1`, the growth was 48.6% in the test on HT29 colon; 77.5% in the test on SNB-75 CNS; 73.9% in the test with U251 CNS; 39.8% with PC-3 prostate; 92% in the test on SK-MEL-5 melanoma; 101% in the test with UACC-62 melanoma. Moreover, the growth in the test on SK-MEL-28 melanoma is 98.1%; with SK-MEL-2 melanoma, 101%; in the test with SN12C renal, 87.9%; with TK-10 renal it was 95.7%; with ACHN renal, 98.5%; in the test with CAKI-1 renal, 89.1%. Besides, the growth is 62.4% with A498 renal, 8.48% (active) with CCRF-CEM leukemia, 21.6% in the test on MOLT-4 leukemia and -37% (active) in the test on SR leukemia.
For the compound `CN1C(=O)N(C)C2C1NN=c1s/c(=C\c3c[nH]c4ccccc34)c(=O)n12` (centres undefined), the growth was 11.3% in the test with HT29 colon; 27.3% with SNB-19 CNS; 14.5% with U251 CNS; 23.4% in the test with PC-3 prostate; 38.3% with UACC-62 melanoma; 22.3% in the test on LOX IMVI melanoma. Moreover, the growth with SK-MEL-28 melanoma is 69.4%; in the test on SK-MEL-2 melanoma, 52.5%; in the test on EKVX NSCLC it was 51.7%; in the test on SN12C renal, 35.4%; with UO-31 renal, 48%; in the test on TK-10 renal, 86.4%. The growth in the test on ACHN renal was 32.5%; in the test with CAKI-1 renal it was 81.7%; in the test with CCRF-CEM leukemia it was 16.2%; in the test with MOLT-4 leukemia, 14.9%; in the test on SR leukemia it was 8.78% (active).
For the compound `O=C1N=c2ccccc2=C1c1sc(=Nc2ccccc2)n(Nc2ccccc2)c1O`, the growth in the test with HT29 colon was 112%; in the test on SNB-19 CNS, 101%; in the test on U251 CNS, 97.5%; in the test with PC-3 prostate it was 97.3%; in the test on UACC-62 melanoma, 92.1%; with LOX IMVI melanoma, 100%. The growth in the test with SK-MEL-28 melanoma was 112%; with SK-MEL-2 melanoma, 103%; with EKVX NSCLC it was 94.2%; with SN12C renal it was 106%; in the test on UO-31 renal, 81.4%; with TK-10 renal, 138%. In addition, the growth is 109% in the test with ACHN renal; 37.2% with CAKI-1 renal; 103% in the test with CCRF-CEM leukemia; 99.3% with MOLT-4 leukemia; 99.2% in the test on SR leukemia.
Regarding `CCCSC1=NC2C(N(CC)C(=O)N2CC)N1/N=C/C=C/c1ccccc1[N+](=O)[O-]` (centres undefined), the growth with HT29 colon is 9.1% (active); with SNB-19 CNS, 29.6%; with U251 CNS, 21.7%; in the test with PC-3 prostate it was 24.9%; in the test with UACC-62 melanoma it was 36.6%; in the test on LOX IMVI melanoma it was 37.7%. In addition, the growth in the test on SK-MEL-28 melanoma was 63.5%; in the test with SK-MEL-2 melanoma, 48.6%; in the test on EKVX NSCLC it was 53.6%; in the test on SN12C renal it was 40.6%; with UO-31 renal it was 44%; in the test on TK-10 renal, 85.1%. Besides, the growth in the test with ACHN renal was 41.5%; with CAKI-1 renal it was 44.1%; with CCRF-CEM leukemia it was 16%; in the test on MOLT-4 leukemia it was 18.6%; in the test with SR leukemia, 9.32% (active).
Regarding `COc1ccc2[nH]c(O)c(N=NC(=O)c3oc4ccccc4c3C)c2c1`, the growth was 27.3% in the test on HT29 colon; 42.7% in the test with SNB-19 CNS; 2.05% (active) in the test on U251 CNS; 21.8% in the test on PC-3 prostate; 34.3% in the test with UACC-62 melanoma; 16.3% with LOX IMVI melanoma. Besides, the growth with SK-MEL-28 melanoma was 15.8%; with SK-MEL-2 melanoma, 70.9%; in the test on SN12C renal, 34.9%; in the test on UO-31 renal, -55.3% (active); in the test with TK-10 renal it was -64% (active); in the test on ACHN renal, -50.9% (active). Further, the growth in the test on CAKI-1 renal was -51.7% (active); in the test on CCRF-CEM leukemia, 57.1%; in the test on MOLT-4 leukemia, 50.9%; in the test with SR leukemia, 43.5%.
Regarding `CN1C(=O)N(C)C2C1NN=c1s/c(=C\c3ccc(Cl)cc3Cl)c(=O)n12` (centres undefined), the growth was 15% with HT29 colon; 26.5% in the test on SNB-19 CNS; 27.5% in the test with U251 CNS; 20% with PC-3 prostate; 30% with UACC-62 melanoma; 58.7% with SK-MEL-28 melanoma. Moreover, the growth in the test with SK-MEL-2 melanoma was 57%; in the test on EKVX NSCLC, 50.1%; in the test with SN12C renal, 30.9%; in the test on UO-31 renal it was 47.3%; with TK-10 renal, 83.7%; in the test with ACHN renal, 29%. The growth with CAKI-1 renal is 40.9%; in the test on CCRF-CEM leukemia, 15%; in the test with MOLT-4 leukemia, 13.1%; in the test on SR leukemia, 4.89% (active).
